Compounds without any hit were thinned out: in the full panel of roughly 79,000, 15% have a hit. The source made the active and inactive calls. Cut-off read from the data, not from the text of the source: active = growth inhibition above about 70%; inactive = the rest.
Legend:
[1] = NCI Yeast Anticancer Drug Screen. Data for the rad52 strain (AID 147);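 note: 0% = growth of vehicle-treated control cultures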; conditions: S. cerevisiae rad52 mutant growth inhibition, hits give high values
In short: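 Yeast strain carrying a DNA damage repair alteration was exposed to test compounds. Growth inhibition was measured relative to vehicle-treated controls.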

[2] = NCI Yeast Anticancer Drug Screen. Data for the wt1 strain (AID 149);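 note: 0% = growth of vehicle-treated wt1 cultures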; conditions: S. cerevisiae wt1 strain (SPY 50644) growth inhibition, hits give high values
In short: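 The wt1 strain was treated with compounds, and growth was compared with vehicle-treated cultures to give inhibition.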

[3] = NCI Yeast Anticancer Drug Screen. Data for the rad50EPP+ strain (AID 151);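 note: 0% = growth of vehicle-treated control cultures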; conditions: S. cerevisiae rad50 mutant strain, hits give high values
In short: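 Yeast strain carrying rad50 alteration (rad50EPP+) exposed to compounds; growth inhibition measured relative to vehicle-treated controls.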

[4] = NCI Yeast Anticancer Drug Screen. Data for the mgt1 strain (AID 153); conditions: S. cerevisiae mgt1 mutant growth inhibition, hits give high values
In short: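 Yeast mgt1 strain (DNA repair/cell-cycle alteration panel) exposed to compounds; growth inhibition measured relative to vehicle-treated controls.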

[5] = NCI Yeast Anticancer Drug Screen. Data for the rad50 strain (AID 155);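 note: 0% = growth of vehicle-only cultures of the same strain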; conditions: S. cerevisiae rad50 strain growth inhibition, hits give high values
In short: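 Cells are treated with compound, grown, and their growth is then scored against vehicle-only cultures of the same repair-deficient yeast strain.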

[6] = NCI Yeast Anticancer Drug Screen. Data for the mec2-1 strain (AID 157); conditions: S. cerevisiae mec2-1 strain, hits give high values
In short: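 mec2-1 yeast strain, carrying an alteration in DNA damage repair or cell cycle control, was exposed to compounds; growth inhibition was measured relative to vehicle-treated controls.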

[7] = NCI Yeast Anticancer Drug Screen. Data for the rad14 strain (AID 159);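 note: 0% = growth of vehicle-treated control cultures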; conditions: S. cerevisiae rad14 strain growth inhibition, hits give high values
In short: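 Readout: yeast growth inhibition, referenced to vehicle-only cultures. Strain bears a defined alteration in DNA damage repair.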

[8] = NCI Yeast Anticancer Drug Screen. Data for the sgs1 mgt1 strain (AID 161);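 note: 0% = growth of cultures given vehicle only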; conditions: S. cerevisiae sgs1 mgt1 strain, hits give high values
In short: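 Compounds are added to genetically altered yeast, and growth is compared with cultures given vehicle alone to give percent inhibition.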

[9] = NCI Yeast Anticancer Drug Screen. Data for the cln2 rad14 strain (AID 165);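 note: 0% = growth equal to vehicle treated cultures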; conditions: S. cerevisiae cln2 rad14 strain, hits give high values
In short: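 Yeast carrying cln2 and rad14 alterations (cell cycle control and DNA damage repair) were exposed to compounds. Growth inhibition was measured against vehicle-treated controls.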

[10] = NCI Yeast Anticancer Drug Screen. Data for the bub3 strain (AID 167); conditions: S. cerevisiae bub3 mutant strain, hits give high values
In short: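 Part of a panel of yeast mutants defective in DNA damage repair or cell cycle regulation. Each strain is grown with compound, and inhibition is calculated relative to solvent-treated cultures.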

[11] = NCI Yeast Anticancer Drug Screen. Data for the wt2 strain (AID 169);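 note: 0% = growth of vehicle-treated yeast cultures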; conditions: S. cerevisiae wt2 strain growth inhibition, hits give high values
In short: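 Yeast cells were exposed to test compounds, and growth inhibition was measured relative to vehicle-treated controls.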

[12] = NCI Yeast Anticancer Drug Screen. Data for the sgs1 strain (AID 173);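 note: 0% = growth of vehicle-only control cultures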; conditions: S. cerevisiae sgs1 mutant, hits give high values
In short: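 Yeast mutant strains carrying defined defects in DNA damage repair or cell cycle control were exposed to test compounds. Growth inhibition was scored against vehicle-treated controls.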

[13] = NCI Yeast Anticancer Drug Screen. Data for the mlh1 rad18 strain (AID 175); conditions: S. cerevisiae mlh1 rad18 strain growth inhibition, hits give high values
In short: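 Growth inhibition of the yeast strain was measured after compound exposure and expressed relative to vehicle-treated controls. The strain carries defined defects in DNA damage repair.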

[14] = NCI Yeast Anticancer Drug Screen. Data for the rad18 strain (AID 177); conditions: S. cerevisiae rad18 mutant growth inhibition, hits give high values
In short: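 Yeast carrying a defined DNA damage repair alteration were exposed to compounds. Growth inhibition was expressed relative to vehicle-treated controls.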

[15] = at 5.0 µM (retest, dose inferred, filed as 0.5)
[16] = at 50.0 µM (retest, dose inferred, filed as 5.0)

Measured: growth inhibition

COc1ccc(O)c(/C=N\Nc2ccccc2)c1
active: [3]; at 100.0 µM 70% | [5]; [16] 71% | [5]; at 50.0 µM 99.4% | [5]; at 100.0 µM 73% | [6]; at 50.0 µM 99.3% | [7]; at 100.0 µM 94% | [8]; at 50.0 µM 98.8% | [9]; at 50.0 µM 99% | [10]; at 50.0 µM 98.9% | [11]; at 100.0 µM 96% | [12]; at 100.0 µM 94% | [13]; at 50.0 µM 98.5%
inactive: [1]; at 1.2 µM -10% | [1]; at 3.7 µM -11% | [1]; at 11.0 µM -3% | [1]; at 33.0 µM 54% | [1]; at 100.0 µM 55% | [2]; at 1.2 µM -1% | [2]; at 3.7 µM 5% | [2]; at 11.0 µM 11% | [2]; at 33.0 µM 12% | [2]; at 100.0 µM 33% | [3]; at 1.2 µM -8% | [3]; at 3.7 µM -18% | [3]; at 11.0 µM 13% | [3]; at 33.0 µM 50% | [4]; at 1.2 µM -6% | [4]; at 3.7 µM -7% | [4]; at 11.0 µM -6% | [4]; at 33.0 µM -6% | [4]; at 100.0 µM 36% | [5]; at 1.2 µM -14% | [5]; at 3.7 µM -9% | [5]; [15] -124% | [5]; at 11.0 µM -4% | [5]; at 33.0 µM 25% | [6]; at 1.2 µM -6% | [6]; at 3.7 µM -5% | [6]; [15] -52% | [6]; at 11.0 µM -5% | [6]; at 33.0 µM -5% | [6]; [16] -12% | [6]; at 100.0 µM -2% | [7]; at 1.2 µM 0% | [7]; at 3.7 µM -1% | [7]; at 11.0 µM 5% | [7]; at 33.0 µM 30% | [8]; [15] -64% | [8]; [16] -22% | [9]; [15] -61% | [9]; [16] -19% | [10]; at 1.2 µM -9% | [10]; at 3.7 µM -9% | [10]; [15] -73% | [10]; at 11.0 µM -9% | [10]; at 33.0 µM 6% | [10]; [16] -4% | [10]; at 100.0 µM 49% | [11]; at 1.2 µM 3% | [11]; at 3.7 µM 8% | [11]; at 11.0 µM 21% | [11]; at 33.0 µM 51% | [12]; at 1.2 µM -13% | [12]; at 3.7 µM -9% | [12]; at 11.0 µM 11% | [12]; at 33.0 µM 39% | [13]; [15] -132% | [13]; [16] 13% | [14]; at 1.2 µM -9% | [14]; at 3.7 µM -8% | [14]; at 11.0 µM -2% | [14]; at 33.0 µM 14% | [14]; at 100.0 µM 54%

— PubChem BioAssay (NCI)
